Data: PubChem BioAssay (NCI)
Compounds without any hit were thinned out: in the full panel of roughly 79,000, 15% have a hit. A number with no mark means an inactive call. Activity calls are given as the source filed them. Rule as the data show it: active = growth inhibition above about 70%; inactive = the rest.

What was measured:
[1] = NCI Yeast Anticancer Drug Screen. Data for the wt1 strain (AID 149);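 also: 0% = growth of vehicle-treated wt1 cultures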; conditions: S. cerevisiae wt1 strain (SPY 50644) growth inhibition, hits give high values
In short: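 Yeast wt1 strain exposed to compounds; growth inhibition measured relative to vehicle-treated controls.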

[2] = NCI Yeast Anticancer Drug Screen. Data for the rad50EPP+ strain (AID 151);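 also: 0% = growth of vehicle-treated control cultures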; conditions: S. cerevisiae rad50 mutant strain, hits give high values
In short: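 Compounds were applied to the rad50EPP+ yeast strain, which bears a defined DNA repair alteration, and growth inhibition was determined relative to vehicle-treated cultures.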

[3] = NCI Yeast Anticancer Drug Screen. Data for the mgt1 strain (AID 153); conditions: S. cerevisiae mgt1 mutant growth inhibition, hits give high values
In short: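 Strain: mgt1 yeast, one of a set carrying defined DNA damage repair or cell cycle control alterations. Compound-treated growth compared with vehicle.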

[4] = NCI Yeast Anticancer Drug Screen. Data for the rad50 strain (AID 155);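 also: 0% = growth of vehicle-only cultures of the same strain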; conditions: S. cerevisiae rad50 strain growth inhibition, hits give high values
In short: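 Yeast carrying a defined DNA repair defect were exposed to test compounds, and growth was compared with vehicle-treated controls to give percent inhibition.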

[5] = NCI Yeast Anticancer Drug Screen. Data for the mec2-1 strain (AID 157); conditions: S. cerevisiae mec2-1 strain, hits give high values
In short: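 Strain: mec2-1 (DNA repair/cell cycle alteration). Compound exposure, then growth measured; inhibition expressed relative to vehicle.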

[6] = NCI Yeast Anticancer Drug Screen. Data for the sgs1 mgt1 strain (AID 161);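 also: 0% = growth of cultures given vehicle only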; conditions: S. cerevisiae sgs1 mgt1 strain, hits give high values
In short: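 Mutant yeast exposed to compound; growth scored against vehicle-only wells.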

[7] = NCI Yeast Anticancer Drug Screen. Data for the CLN2oe strain (AID 163);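 also: 0% = growth of vehicle-only control cultures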; conditions: S. cerevisiae CLN2oe strain, hits give high values
In short: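 Growth of a genetically modified yeast strain is measured after compound exposure and compared with cultures given vehicle alone.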

[8] = NCI Yeast Anticancer Drug Screen. Data for the cln2 rad14 strain (AID 165);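 also: 0% = growth equal to vehicle treated cultures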; conditions: S. cerevisiae cln2 rad14 strain, hits give high values
In short: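 Compounds are applied to the cln2 rad14 yeast strain, and growth is then compared with that of vehicle-treated cultures to give inhibition.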

[9] = NCI Yeast Anticancer Drug Screen. Data for the bub3 strain (AID 167); conditions: S. cerevisiae bub3 mutant strain, hits give high values
In short: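 Compounds were applied to a genetically altered yeast strain carrying a cell-cycle control defect. Growth inhibition was scored against vehicle-treated controls.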

[10] = NCI Yeast Anticancer Drug Screen. Data for the wt2 strain (AID 169);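 also: 0% = growth of vehicle-treated yeast cultures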; conditions: S. cerevisiae wt2 strain growth inhibition, hits give high values
In short: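 This strain belongs to a panel of yeast strains with defined genetic alterations in DNA damage repair or cell cycle control. Compounds are applied, and growth inhibition is measured against vehicle-treated cultures.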

[11] = NCI Yeast Anticancer Drug Screen. Data for the mlh1 strain (AID 171);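 also: 0% = growth of vehicle-treated control cultures of the same strain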; conditions: S. cerevisiae mlh1 strain growth inhibition, hits give high values
In short: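 Growth of the mutant yeast strain after compound exposure, expressed as inhibition relative to vehicle-only controls.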

[12] = NCI Yeast Anticancer Drug Screen. Data for the mlh1 rad18 strain (AID 175); conditions: S. cerevisiae mlh1 rad18 strain growth inhibition, hits give high values
In short: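 Read-out is yeast growth inhibition, calculated against vehicle-only controls. The compound was applied to a strain engineered with DNA damage repair alterations.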

[13] = NCI Yeast Anticancer Drug Screen. Data for the rad18 strain (AID 177); conditions: S. cerevisiae rad18 mutant growth inhibition, hits give high values
In short: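 Growth of the mutant yeast strain after compound exposure, normalised to vehicle-only cultures.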

[14] = at 5.0 µM (retest, dose inferred, filed as 0.5)
[15] = at 50.0 µM (retest, dose inferred, filed as 5.0)

Question: What does the source list for `CCOc1nc(OCC)nc(-c2cccn2-c2ccccc2)n1`?
Answer: growth inhibition ([1]; at 1.2 µM): -19%; growth inhibition ([1]; at 3.7 µM): -22%; growth inhibition ([1]; at 11.0 µM): -13%; growth inhibition ([1]; at 33.0 µM): -11%; growth inhibition ([1]; at 100.0 µM): 94% (active); growth inhibition ([2]; at 1.2 µM): 1%; growth inhibition ([2]; at 3.7 µM): 5%; growth inhibition ([2]; at 11.0 µM): 23%; growth inhibition ([2]; at 33.0 µM): 12%; growth inhibition ([2]; at 100.0 µM): 40%; growth inhibition ([3]; at 1.2 µM): 1%; growth inhibition ([3]; at 3.7 µM): 8%; growth inhibition ([3]; at 11.0 µM): 6%; growth inhibition ([3]; at 33.0 µM): 25%; growth inhibition ([3]; at 100.0 µM): 96% (active); growth inhibition ([4]; at 1.2 µM): 7%; growth inhibition ([4]; at 3.7 µM): 40%; growth inhibition [4, 14]: 85% (active); growth inhibition ([4]; at 11.0 µM): 35%; growth inhibition ([4]; at 33.0 µM): 26%; growth inhibition [4, 15]: 100% (active); growth inhibition ([4]; at 50.0 µM): 70.3% (active); growth inhibition ([4]; at 100.0 µM): 92% (active); growth inhibition ([5]; at 1.2 µM): -4%; growth inhibition ([5]; at 3.7 µM): 9%; growth inhibition [5, 14]: 93% (active); growth inhibition ([5]; at 11.0 µM): -6%; growth inhibition ([5]; at 33.0 µM): 12%; growth inhibition [5, 15]: 100% (active); growth inhibition ([5]; at 50.0 µM): 59.7%; growth inhibition ([5]; at 100.0 µM): 93% (active); growth inhibition [6, 14]: -13%; growth inhibition [6, 15]: 74% (active); growth inhibition ([7]; at 1.2 µM): -2%; growth inhibition ([7]; at 3.7 µM): 0%; growth inhibition ([7]; at 11.0 µM): 11%; growth inhibition ([7]; at 33.0 µM): 6%; growth inhibition ([7]; at 100.0 µM): 91% (active); growth inhibition [8, 14]: 55%; growth inhibition [8, 15]: 83% (active); growth inhibition ([9]; at 1.2 µM): 19%; growth inhibition ([9]; at 3.7 µM): 36%; growth inhibition [9, 14]: 14%; growth inhibition ([9]; at 11.0 µM): 32%; growth inhibition ([9]; at 33.0 µM): 43%; growth inhibition [9, 15]: 87% (active); growth inhibition ([9]; at 100.0 µM): 94% (active); growth inhibition ([10]; at 1.2 µM): -3%; growth inhibition ([10]; at 3.7 µM): 8%; growth inhibition ([10]; at 11.0 µM): 1%; growth inhibition ([10]; at 33.0 µM): 38%; growth inhibition ([10]; at 100.0 µM): 95% (active); growth inhibition ([11]; at 1.2 µM): -25%; growth inhibition ([11]; at 3.7 µM): -6%; growth inhibition ([11]; at 11.0 µM): -12%; growth inhibition ([11]; at 33.0 µM): 2%; growth inhibition ([11]; at 100.0 µM): 89% (active); growth inhibition [12, 14]: 86% (active); growth inhibition [12, 15]: 100% (active); growth inhibition ([12]; at 50.0 µM): 80.2% (active); growth inhibition ([13]; at 1.2 µM): -4%; growth inhibition ([13]; at 3.7 µM): 15%; growth inhibition ([13]; at 11.0 µM): 19%; growth inhibition ([13]; at 33.0 µM): 19%; growth inhibition ([13]; at 100.0 µM): 93% (active)
